A selection: hits, their analogues and other compounds. The true share with any hit is near 21%.
DT40 TDP1 CPT – DT40-hTDP1 cell growth loss with CPT; AID 686979; Potency, µM (doses to about 46.2 µM), without a hit: at the highest dose activity change, negative = growth inhibition, most hits filed as inhibitors; 420,000 tested, 12% active; chicken DT40 Tdp1-/-;hTDP1 cells + 20 nM CPT, ATP luminescence, 48 h; further: potency means the concentration at half of the fitted maximal effect; on the % scale 0 is the no-effect control and ±100 the full control effect; nearly all actives have a fitted effect of over 55% in size
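Chicken DT40 Tdp1-/- cells stably complemented with human TDP1 were seeded at 400 cells/well in medium containing 20 nM camptothecin, exposed to pin-transferred compounds, and grown at 37 °C for at least 48 hr. Viability was read as ATP luminescence.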
DT40 TDP1 no CPT – qHTS for Inhibitors of human tyrosyl-DNA phosphodiesterase 1 (TDP1): qHTS in cells in absence of CPT. DT40 Tdp1-/- hTDP1 cells, no CPT, ATP luminescence, 48 h. Potency, µM (series often up to 46.2 µM), for the others: at the highest dose activity change, negative = growth inhibition, actives largely listed as inhibitors. 420,000 tested, 15% active; further: potency means the concentration at half of the fitted maximal effect; on the % scale 0 is the no-effect control and ±100 the full control effect; nearly all actives have a fitted effect of over 55% in size
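Chicken DT40 Tdp1-/- cells stably complemented with human TDP1 were seeded at 400 cells/well with DMSO in place of 20 nM camptothecin. After compound pinning, cells grew at least 48 hr at 37 °C; viability read by CellTiter-Glo luminescence.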
D3 ag – agonists of human D3 dopamine receptor. P35462. D3R DiscoveRx beta-arrestin cells, luminescence, 90 min. max activation, %. 410,000 tested, 0.58% active. AID 652048; in the data active means max activation above about 30%; further: 0% is about no effect
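Agonist mode: compounds and dopamine controls were applied to plated cells for 90 min at 37 degrees C after an overnight attachment at 1500 cells/well. Luminescent read-out followed 30 - 60 minutes at room temperature with DiscoveRx detection reagent.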
ClpP mod – qHTS Assay for Activators of ClpP; Potency, µM (top dose mostly 57.5 µM), without a hit: at the top dose activity change, negative = active; ATP-dependent Clp protease proteolytic subunit (Bacillus subtilis (strain 168)), P80244; purified B. subtilis ClpP, FRET peptide cleavage, 20 min; 340,000 tested, 1.9% active; active means well fitted falling curve with a large enough effect; inconclusive means small, poorly fitted or top-dose-only effect; inactive means no such curve, though single readings can be large or run the other way; further: potency means the concentration at half of the fitted maximal effect; the source files actives as falling curves though it sought activators and does not explain the sign; nearly all actives have a fitted effect of over 65% in size
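ClpP 10 microg/mL final, pH 8 Tris/KCl buffer with BSA, glycerol, Tween-20; compound pinned in; FRET-FV substrate; RT 20 min; Ex320/Em430; ΔFRET vs ADEP 5.8 microM, DMSO, no enzyme.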
IL-1B inflam inh – inflammasome signaling inhibition, IL-1 beta readout. AID 743279. THP-1 LPS/ATP IL-1B secretion, AlphaLISA, 16 h; hits give low values. activity change, % at 57.5 µM. 360,000 tested, 4.7% active; in the data active means activity change below about -50%; inconclusive means mostly about -30% to -49%; further: on the % scale 0 is the no-effect control and ±100 the full control effect
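Secreted IL-1B measured by AlphaLISA bead assay after 16 h compound exposure of THP-1 cells; compounds (final up to 57.5 uM) added 1 h before LPS (250 ng/mL) and ATP (1.25 mM) stimulation; lower signal means less secretion.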
DRD3 antagonist – D3 dopamine receptor (human) antagonism. P35462. 360,000 tested, 2.5% active. max response, negative = inhibition, %. D3R cells, DiscoveRx beta-arrestin luminescence, antagonist mode; hits give low values; in the data active means max response below about -50%; inconclusive means no clear call, values can overlap the other calls; further: on the % scale 0 is the no-effect control and ±100 the full control effect
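Cells expressing the human receptor were seeded at 1500 cells/well, incubated overnight at 37 degrees C in 5% CO2, then exposed to library compounds with dopamine controls for 90 minutes at 37 degrees C before luminescent detection.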
An asterisk follows results filed as active; i = inactive; ? = inconclusive; nt = no result given; ! = not confirmed by another sample; [ ] = remark or other dose. Unless noted, the call rests on the fitted dose curve; in most records, active means well fitted inhibition curve with a large enough effect; inconclusive means small, poorly fitted or top-dose-only effect; inactive means flat fitted curve, though single readings scatter.

SMILES | DT40 TDP1 CPT | DT40 TDP1 no CPT | D3 ag | ClpP mod | IL-1B inflam inh | DRD3 antagonist
CN(CC(=O)Nc1cccc(F)c1)CC(=O)Nc1cccc(S(=O)(=O)N(C)c2ccccc2)c1 | 23µM* | 23µM* | 1 | 1% | -79* | 6
C[C@H]1C(=O)O[C@H]2CCN3CC=C(COC(=O)[C@](C)(O)[C@@]1(C)O)C23 (stereo partly specified) | -1% | ? | nt | nt | nt | nt
CCN(CC)CCNC(=O)c1c(C)[nH]c(/C=C2\C(=O)Nc3ccc(F)cc32)c1C | 4.2µM* | 3.8µM* | -16 | nt | nt | nt
O=c1[nH]c(=O)n(C2CCCCC2)c(O)c1/C=C/C=Nc1ccccc1 | -3% | 1% | 0 | nt | -18 | 1
O=C1CN=C(c2cccs2)c2c(sc3c2CCCC3)N1 | 16µM* | ? | -16 | -5% | 29 | -20
COC1=CC=C2[C@H]3Cc4ccc(OC)c5c4[C@@]2(CCN3C)[C@H]1O5 | 3% | -21% | -15 | -24% | -7 | -66*
O=C(/C=C/c1ccc2c(c1)OCO2)c1c(O)n(CCc2ccccc2)c(=O)[nH]c1=O | ? | ? | 1 | nt | -5 | -2
CCC1(C2=NCCN2)Cc2ccccc2O1 (stereo unspecified) | 4.7µM*! | 4.7µM*! | -14 | 0% | 7 | 12
Cc1cc(C)[n+](C2C3CC4CC(C3)CC2C4)o1 (stereo unspecified) | -29% | 21µM* | 5 | -6% | 14 | -25
CC1NC(=O)NC(=O)C1Br (stereo unspecified) | -19% | 14% | 1 | 1% | 1 | 20
COc1cc([C@@H]2c3cc4c(cc3[C@H](O)[C@H]3COC(=O)[C@@H]23)OCO4)cc(OC)c1OC | 0.071µM* | 0.025µM* | nt | 1% | nt | nt
COC(=O)C(O)(c1c(C)[nH]n(-c2ccccc2)c1=O)C(F)(F)F (stereo unspecified) | -24% | -20% | -7 | 0% | 6 | -16
COC(=O)C1=C(c2ccc(S(C)(=O)=O)cc2)C[C@@H]2CC[C@H]1N2C(=O)N1CCC(O)CC1 | -1% | -11% | 33* | 2% | 6 | 17
COc1ccccc1CNCC(=O)Nc1cc(S(=O)(=O)N2CCCCC2)ccc1C | ? | ? | 15 | 8.9µM* | -60* | -51*
Cc1ccc(S(=O)(=O)N(C)C[C@@H]2Oc3ncc(Br)cc3C(=O)N([C@H](C)CO)C[C@H]2C)cc1 | ? | 9.2µM* | 12 | 2% | 22 | 19
CCC(=O)O[C@H]1[C@@H](N2CCCCC2)C[C@H]2[C@@H]3CC[C@H]4C[C@H](OC(C)=O)[C@@H](N5CCCCC5)C[C@]4(C)[C@H]3CC[C@@]21C | 7.5µM* | 6.7µM* | -15 | nt | nt | nt
COc1cc(C(c2c(C)[nH]n(-c3ccccc3)c2=O)c2c(C)[nH]n(-c3ccccc3)c2=O)cc(OC)c1OC | -26% | ? | -12 | 4% | -78* | -13
C[C@]12O[C@H](C[C@]1(O)CO)n1c3ccccc3c3c4c(c5c6ccccc6n2c5c31)CNC4=O | 0.3µM* | 0.38µM* | -16 | nt | nt | nt
OC[C@@H]1CCCN2CCCC[C@@H]12 | 4% | -7% | nt | nt | nt | nt
COc1cc(CN=Cc2c(O)n(C(C)(C)C)c(=O)[nH]c2=O)cc(OC)c1 | 10% | ? | 22 | -1% | 12 | 1
C[C@]12CCC3C(CC[C@H]4C[C@H](O)[C@H](O)C[C@]34C)C1CC[C@@H]2O (stereo partly specified) | 21µM* | ? | 5 | 1% | 14 | 10
CCN(CC)CCCC(C)N=C(c1ccccc1)c1c(O)n(C)c(=O)n(C)c1=O (stereo unspecified) | -21% | -11% | 4 | -10% | 11 | -1
C1CCC(NC2CCCCC2)CC1 | 5% | -7% | 7 | -1% | 6 | 28
COc1cc(C(=O)NCCSc2c(-c3ccccc3)[nH]c3ccccc23)cc(OC)c1OC | 8.2µM* | 8.2µM* | 1 | 4% | nt | nt
CCOc1c(Cl)cc(CNCCc2c[nH]c3ccccc23)cc1OC | ? | 15µM* | -4 | 1% | -87* | -1
SMILES | DT40 TDP1 CPT | DT40 TDP1 no CPT | D3 ag | ClpP mod | IL-1B inflam inh | DRD3 antagonist
COC(=O)C1=C(c2cc3ccccc3o2)C[C@@H]2CC[C@H]1N2C(=O)N1CCCCC1 | 4.6µM* | 2.3µM* | -13 | 0% | 31 | -10
O=C(COc1ccccc1/C=C1/NC(=O)NC1=O)Nc1ccccc1 | 21µM* | ? | 2 | -4% | 25 | 4
CCCCNC(=O)c1cc(-c2cccnc2)nc2ccc(S(=O)(=O)NCCCC)cc12 | 21µM* | ? | 3 | 0% | nt | nt
OC1/C(=C/c2ccc(Cl)cc2Cl)N2CCC1CC2 (stereo unspecified) | -4% | -12% | -6 | nt | -5 | -15
CN(c1ccccc1)P(=O)(N1CC1)N1CC1 | 2.6µM* | 4.1µM* | 3 | -2% | 9 | -6
COc1cc2c(cc1OC)C(C(=O)NCCC(C)C)C1CCCCN1C2=O (stereo unspecified) | -3% | -1% | 4 | ? | -5 | 6
CC1=CC2OC3CC4OC(=O)C=CC=CC(C(C)O)OCC(O)C(C)CC(=O)OCC2(CC1O)C4(C)C31CO1 (stereo unspecified) | 0.013µM* | 0.021µM* | -10 | 1% | -116* | 26
Cc1nn(Cc2ccccc2)c(C)c1C(=O)NCc1ccccc1 | -3% | -8% | -7 | nt | -10 | -23
Cc1ccc(C)c(CN2CCC(n3nnc4cc(F)ccc43)CC2)c1 | ? | ? | -32 | -3% | -23 | -9
CC(=O)OC(C)(C)/C=C/C(=O)[C@](C)(O)[C@H]1[C@H](O)C[C@@]2(C)[C@@H]3CC=C4[C@H](C[C@H](O)C(=O)C4(C)C)[C@]3(C)C(=O)C[C@]12C | 0.046µM* | 0.0073µM* | -13 | -1% | -112* | -12
O=C(CCN1CCN(CCO)CC1)N1c2ccccc2Sc2ccc(C(F)(F)F)cc21 | ? | 23µM* | -34 | 1% | ? | -74*
COC(=O)C12OCC34C(CC5C(C)=C(O)C(=O)CC5(C)C3C(O)C1O)OC(=O)C(OC(=O)/C=C(\C)C(C)C)C24 (stereo unspecified) | 0.041µM* | 0.058µM* | -17 | 63% | -98* | 1
NCC(O)c1cccc(O)c1 (stereo unspecified) | ? | ? | 3 | nt | nt | nt
Nc1cccc(N=Cc2c(O)n(Cc3ccc(F)cc3)c(=O)[nH]c2=O)c1 | ? | ? | 1 | -2% | -11 | 3
Cn1cc(C(=O)N2CCC3(CC2)OCCO3)c2c3ccccc3n(C)c2c1=O | -13% | -6% | -22 | 14µM* | 5 | -7
O=C(c1cc2c(s1)CCCC2)N1CCC2(CC1)OCCO2 | -12% | ? | 12 | -1% | 30 | 21
Cc1ccccc1NS(=O)(=O)c1ccc(OCC(=O)N2CCN(C)CC2)cc1 | 5% | 1% | 3 | 1% | i | -10
COc1cc(C)cc2oc(=O)c(CC(=O)N3C[C@H]4C[C@@H](C3)c3cccc(=O)n3C4)c(C)c12 | 14% | 10% | -16 | 5% | -2 | -2

High-throughput results (PubChem)
